Bioassay records from PubChem.
Rows were chosen to be rich in hits. Some 4.7% of all compounds tested hit in one or more screens of this group.
D1 ag – human D1 receptor agonism. HEK293 T-REx D1 cells, calcium flux, agonist mode. activation, % at 2 µM. 360,000 compounds, 1% hits; also: 0% is about no effect
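Agonism was scored from calcium flux recorded over 180 s (1 read/s) after pintool compound addition, following a 10-cycle baseline. Cells were inducible force-coupled HEK293 TREx D1, plated overnight at 30 C and loaded with no-wash calcium dye.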
D1 PAM – human D1 dopamine receptor positive modulation; P21728; HEK293 TREx D1 cells, calcium flux, dopamine EC20 potentiation; potentiation, % at 10 µM; 360,000 compounds, 0.036% hits; in the data active = potentiation above about 30%; also: 0% is about no effect
TRHR agonist – TRH receptor (human) agonism. P34981. TRHR cells, calcium flux fluo-8, FDSS agonist mode. activation, % at 2 µM. 360,000 compounds, 0.18% hits. AID 493084; also: 0% is about no effect
Target sequence (P34981 whole entry, looked up): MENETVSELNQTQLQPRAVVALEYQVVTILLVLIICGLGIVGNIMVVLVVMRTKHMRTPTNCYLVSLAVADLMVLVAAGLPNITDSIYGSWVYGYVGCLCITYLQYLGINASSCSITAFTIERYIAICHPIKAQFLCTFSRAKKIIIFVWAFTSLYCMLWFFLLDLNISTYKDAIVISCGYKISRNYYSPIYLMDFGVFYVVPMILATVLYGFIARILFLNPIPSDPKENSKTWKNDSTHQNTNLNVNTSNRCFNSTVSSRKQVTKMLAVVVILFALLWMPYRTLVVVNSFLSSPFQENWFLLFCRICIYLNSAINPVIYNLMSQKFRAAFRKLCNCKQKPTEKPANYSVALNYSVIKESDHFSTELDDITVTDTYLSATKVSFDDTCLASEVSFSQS
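Agonist-mode FDSS calcium read (Ex 480/Em 530, 1 s cycles) in 1536-well TRHR cells with fluo-8 dye, after 10-cycle baseline and 23 nL compound addition; TRH at EC20 (10 nM final) added afterwards for the enhancer phase.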
TRHR PAM – allosterically enhances the human TRH receptor; P34981; TRHR cells, fluo-8 calcium fluorescence, EC20 TRH enhancement; enhancement, % at 2 µM; 360,000 compounds, 0.66% hits; in the data active = enhancement above about 30%; also: 0% is about no effect
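TRHR-expressing cells loaded with fluo-8 calcium dye were read kinetically (ex 480/em 530) during compound addition, then stimulated with an EC20 of TRH (10 nM final). Enhancement of the Gq-mediated intracellular calcium response was scored.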
D1 antagonist – human D1 dopamine receptor antagonism. P21728. HEK293 TREx D1 cells, calcium flux, dopamine EC80; hits give low values. activity change, negative = inhibition, % at 10 µM. 360,000 compounds, 3.2% hits. AID 504652; in the data active = activity change below about -30%; also: % is scaled to controls: 0 for no effect and ±100 for the full control effect
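Using tetracycline-induced force-coupled D1 Hek293 cells and a calcium dye, signals were followed for 180 s after compound, then for 180 s after EC80 dopamine, to detect inhibitors.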
Numbers without * were called inactive; · = no result given; ! = not active in a repeat. Rule as the data show it, unless noted: active = activation above about 30%; inactive = the rest.

SMILES	D1 ag	D1 PAM	TRHR agonist	TRHR PAM	D1 antagonist
CCOc1cc(C(=O)Nc2ccc(S(=O)(=O)Nc3cc(C)on3)cc2)cc(OCC)c1OCC	2	-2	0	4	32
COc1ccc(C(C(=O)NC2CCCC2)N(Cc2ccco2)C(=O)c2snc(C(N)=O)c2N)cc1OC (stereo unspecified)	4	-4	0	-3	-33*
COc1ccc(C2CC(c3ccccc3)=NN2c2ccc(N)cc2)cc1 (stereo unspecified)	8	-3	1	-1	-30*
O=C(CSc1c2c(nc3ccccc13)CCC2)Nc1ccc(F)cc1	-1	0	1	-7	1
O=C(C1CCCCC1)N(Cc1cccnc1)c1nc2c(F)cccc2s1	-2	-1	-1	1	·
CC1CC(Nc2ccccc2)c2ccccc2N1C(=O)c1ccncc1 (stereo unspecified)	1	1	0	31*	1
O=C(NCCCCNC(=O)c1ccc(Br)cc1)c1ccc(Br)cc1	0	-5	0	-2	-33*
Cc1c(/C=N\NC(=O)c2ccc(F)cc2)cnn1C	1	2	0	0	-22
CCOC(=O)CN1C(=O)C(Sc2n[nH]c(-c3ccc(C)cc3)n2)CCc2ccccc21 (stereo unspecified)	0	1	0	-1	-66*
COc1ccc(NC(=O)COc2cccc(C(F)(F)F)c2)cn1	0	0	0	23	2
Cc1cccc(NC(=O)CSc2nc(-c3cccs3)cc(C(F)(F)F)c2C#N)c1C	49*	-2	14	-2	0
CC(=O)Nc1ccnc(-c2cccnc2)n1	0	0	1	1	-4
Cc1cc(C)n(C(=O)/C(C#N)=N/Nc2cc(Cl)cc(Cl)c2)n1	20	-6	1	-9	-34*
CCc1ccccc1NC(=O)Cc1c(C(=O)O)[nH]c2ccc(Cl)cc12	3	1	0	-1	0
O=C(NCCc1ccccc1)C(=O)NCC(c1cccnc1)N1CCN(c2ccc(F)cc2)CC1 (stereo unspecified)	33*	1	-1	1	4
Cc1ccc(CSc2nncn3c2cc2sccc23)cc1	2	-1	0	2	3
CC(NC(=O)c1ccc2c(c1)sc1nc(-c3ccccc3)cn12)C12CC3CC(CC(C3)C1)C2 (stereo unspecified)	0	-1	0	5	0
COC(=O)c1ccccc1OC(=O)c1cc[n+]([O-])cc1	7	31*	0	4	9
CCCCCc1ccc(OCCC[n+]2ccccc2)c(CCCCC)c1	159*	-9	1	-7	-21
COc1ccc(NC(=O)C2COc3ccccc3C2)cc1Cl (stereo unspecified)	5	-2	0	0	-5
Cc1cccc(S(=O)(=O)c2cn(Cc3ccccc3)c3cc(N4CCCCC4C)c(F)cc3c2=O)c1 (stereo unspecified)	3	-3	0	15	-6
COc1ccc(C(CNC(=O)c2ccc(-c3cccc(C(F)(F)F)c3)o2)N2CCOCC2)cc1 (stereo unspecified)	34*	7	9	3	30
CCn1nc([N+](=O)[O-])c(C(C#N)c2nc3cc(C(F)(F)F)ccc3s2)c(Cl)c1=O (stereo unspecified)	4	5	-1	13	-38*
COc1ccccc1OCCCCNCCO	0	-18	0	-11	-12
Cc1ccc(S(=O)(=O)c2nc(NCCN(C)C)sc2Cl)cc1	6	-8	0	-2	-37*
SMILES	D1 ag	D1 PAM	TRHR agonist	TRHR PAM	D1 antagonist
COc1ccc(C2CC(c3ccc4ccccc4c3)=NN2C(=O)CN2C(=O)CCC2=O)cc1 (stereo unspecified)	9	0	0	3	-30*
CCOC(=O)N1CCC(NS(=O)(=O)c2cc(Br)cnc2N)CC1	2	-8	0	10	-30*
Cc1c(NS(=O)(=O)c2cc(Br)cc3c2N(C(=O)C2CC2)CC3)c(=O)n(-c2ccccc2)n1C	2	-3	0	3	6
CCOC(=O)c1[nH]c2ccccc2c1NC(=O)c1ccccc1OC	2	0	0	3	-6
NCC(O)(c1ccc(Cl)cc1)c1ccc(Cl)cc1	51*	-9	18	24	-4
CCCN1CCN(C(=O)c2noc3c2COc2ccc(C)cc2-3)CC1	15	-3	0	-1	-27
NC(=O)C1(N2CCCCC2)CCN(C(=O)Nc2ccc(F)cc2)CC1	2	-3	1	-2	-16
Cn1nc(C(=O)NCc2ccccc2)cc1C(=O)NCc1ccccc1	8	-3	-4	14	2
COc1ccc(-c2cc(C(=O)OCC(=O)Nc3ccc4c(c3)OCO4)c3ccccc3n2)cc1	2	-8	1	-5	-14
CCOC(=O)C1=C(CS(=O)(=O)c2c(C)cc(C)cc2C)NC(=O)NC1c1cccc(OC)c1 (stereo unspecified)	4	1	0	-10	-8
O=S(=O)(c1ccc2c(c1)OCCO2)N1CCC(n2cnc3cc(F)ccc32)CC1	7	-8	0	3	-46*
COc1ccc(CCNC(=O)c2ccc(CS(=O)(=O)c3ccc(C)cc3)o2)cc1OC	8	1	-1	-6	-31*!
Cc1cccc(OCCCC(=O)Nc2ccc(N(C)C)cc2)c1	6	-3	-1	3	-2
OC(CN1CCN(c2cccc(Cl)c2)CC1)c1ccccc1 (stereo unspecified)	4	-9	0	-6	-35*
CCOC(=O)CSc1nnc(CNc2ccc(Cl)cc2)n1-c1ccccc1	7	0	0	18	-52*
Cc1ccc(-n2nc(C)c3c(C)cc(=O)n(CC(=O)NC(C)C)c32)cc1	0	-6	0	-2	1
CN(C)CCCNc1cc(C(C)(C)C)nc2c(-c3ccccc3)cnn12	58*	-2	4	6	-12
O=C(N/N=C/c1ccco1)c1cc(-c2cccc3ccccc23)n[nH]1	-2	2	0	36*	14
O=C(COC(=O)CSc1ccc([N+](=O)[O-])cc1)NCCCc1ccccc1	9	-8	0	-5	-33*
CCN(CC)C(=O)CC(c1ccc(N(C)C)cc1)c1c(OC)cc(OC)c2ccc(=O)oc12 (stereo unspecified)	1	2	-1	0	5
CCCC(=O)NCCc1nc2ccccc2n1CC(=O)c1ccccc1	0	-1	0	-2	-12
N#C/C(=C\c1ccc(-c2ccc(F)cc2)o1)C(=O)Nc1nc(-c2cccs2)cs1	14	-3	1	15	13
O=C(NCc1ccco1)c1ccc([N+](=O)[O-])o1	5	6	0	69*	-1
